# Values joined by “and” are separate entries in the source; they are usually repeats but may differ in a detail not shown here. Identical values can stand only once. Among all 5,500 compounds or so, about 2,000 (36%) were called active. Another 18% or so got no clear call; they are omitted. The list shows a part of the results. Values without a mark were called inactive. Cut-off read from the data, not from the text of the source: active = normalized growth mostly below about 0.91 (no sharp cut-off); inconclusive = no clear call, values can overlap the other calls; inactive = mostly above about 0.92.
# Experiment: chemical genetic growth profiling, strain panel (AID 1159580);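 note: tested at 20 µM; growth read once vehicle control cultures reached saturation at 30 °C; 1 = growth at the plate median or of vehicle wells; lower values mean less growth of the strain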
# Details: S. cerevisiae deletion strains, growth OD
structure (smiles),measurement,setting,value
C[C@H](CCC(=O)O)[C@H]1CCC2C3C(CC[C@@]21C)[C@@]1(C)CC[C@@H](O)C[C@H]1C[C@@H]3O (stereo partly specified),normalized growth,"locus YAL013W, strain DEP1, active compounds read low",0.984
same,normalized growth,"locus YAL021C, strain ccr4, active compounds read low",1.02
same,normalized growth,"locus YAL026C, strain drs2, active compounds read low",0.997
same,normalized growth,"locus YAL030W, strain snc1, active compounds read low",0.983
same,normalized growth,"locus YBL061C, strain skt5, active compounds read low",0.986
same,normalized growth,"locus YBR009C, strain hhf1, active compounds read low",1.03
same,normalized growth,"locus YBR021W, strain FUR4, active compounds read low",0.988
same,normalized growth,"locus YBR023C, strain chs3, active compounds read low",0.987
same,normalized growth,"locus YBR171W, strain sec66, active compounds read low",0.961
same,normalized growth,"locus YBR229C, strain ROT2, active compounds read low",0.985
same,normalized growth,"locus YBR231C, strain swc5, active compounds read low",0.996
same,normalized growth,"locus YBR279W, strain paf1, active compounds read low",1
same,normalized growth,"locus YCL011C, strain gbp2, active compounds read low",1.02
same,normalized growth,"locus YCL016C, strain dcc1, active compounds read low",1.04
same,normalized growth,"locus YCL029C, strain bik1, active compounds read low",0.963
same,normalized growth,"locus YCL069W, strain vba3, active compounds read low",0.991
same,normalized growth,"locus YCR088W, strain abp1, active compounds read low",0.989
same,normalized growth,"locus YDL005C, strain med2, active compounds read low",0.989
same,normalized growth,"locus YDL035C, strain GPR1, active compounds read low",0.992
same,normalized growth,"locus YDL040C, strain nat1, active compounds read low",0.983
same,normalized growth,"locus YDL074C, strain BRE1, active compounds read low",0.946
same,normalized growth,"locus YDL101C, strain DUN1, active compounds read low",0.986
same,normalized growth,"locus YDL134C, strain PPH21, active compounds read low",0.981
same,normalized growth,"locus YDL185W, strain tfp1, active compounds read low",0.972
same,normalized growth,"locus YDL192W, strain arf1, active compounds read low",0.979
same,normalized growth,"locus YDR001C, strain nth1, active compounds read low",0.982
same,normalized growth,"locus YDR069C, strain doa4, active compounds read low",0.954
same,normalized growth,"locus YDR101C, strain arx1, active compounds read low",0.986
same,normalized growth,"locus YDR137W, strain rgp1, active compounds read low",0.821 (active)
same,normalized growth,"locus YDR150W, strain NUM1, active compounds read low",0.997
same,normalized growth,"locus YDR159W, strain sac3, active compounds read low",1.04
same,normalized growth,"locus YDR162C, strain NBP2, active compounds read low",0.989
same,normalized growth,"locus YDR195W, strain ref2",0.94
same,normalized growth,"locus YDR297W, strain sur2, active compounds read low",0.989
same,normalized growth,"locus YDR318W, strain mcm21, active compounds read low",0.977
same,normalized growth,"locus YDR334W, strain swr1, active compounds read low",0.961
same,normalized growth,"locus YDR335W, strain msn5, active compounds read low",0.981
same,normalized growth,"locus YDR388W, active compounds read low",0.98
same,normalized growth,"locus YDR392W, strain spt3, active compounds read low",1.1
same,normalized growth,"locus YDR502C, strain sam2, active compounds read low",0.984
same,normalized growth,"locus YEL003W, strain gim4, active compounds read low",0.976
same,normalized growth,"locus YEL037C, strain rad23, active compounds read low",1
same,normalized growth,"locus YEL061C, strain CIN8 (second series), active compounds read low",0.983
same,normalized growth,"locus YEL061C, strain CIN8, active compounds read low",0.99
same,normalized growth,"locus YER015W, strain faa2, active compounds read low",1.03
same,normalized growth,"locus YER016W, strain bim1, active compounds read low",0.998
same,normalized growth,"locus YER110C, active compounds read low",0.984
same,normalized growth,"locus YER111C, strain swi4, active compounds read low",0.979
same,normalized growth,"locus YER155C, strain BEM2 (second series), active compounds read low",1.02
same,normalized growth,"locus YER155C, strain BEM2, active compounds read low",0.99
same,normalized growth,"locus YER167W, strain BCK2, active compounds read low",0.988
same,normalized growth,"locus YFR010W, strain ubp6, active compounds read low",0.969
same,normalized growth,"locus YGL078C, strain dbp3, active compounds read low",0.967
same,normalized growth,"locus YGL086W, strain mad1, active compounds read low",0.985
same,normalized growth,"locus YGL167C, strain pmr1, active compounds read low",0.974
same,normalized growth,"locus YGL173C, strain kem1, active compounds read low",0.951
same,normalized growth,"locus YGL227W, strain vid30, active compounds read low",0.998
same,normalized growth,"locus YGL240W, strain doc1, active compounds read low",0.982
same,normalized growth,"locus YGL248W, strain PDE1, active compounds read low",0.996
same,normalized growth,"locus YGL253W, strain hxk2, active compounds read low",1.02
same,normalized growth,"locus YGR078C, strain PAC10, active compounds read low",0.99
same,normalized growth,"locus YGR135W, strain pre9, active compounds read low",0.975
same,normalized growth,"locus YGR229C, strain SMI1, active compounds read low",0.99
same,normalized growth,"locus YGR252W, strain gcn5, active compounds read low",1.09
same,normalized growth,"locus YHR013C, strain ard1, active compounds read low",1.03
same,normalized growth,"locus YHR027C, strain rpn1, active compounds read low",1
same,normalized growth,"locus YHR030C, strain SLT2, active compounds read low",1 and 0.948
same,normalized growth,"locus YHR079C, strain IRE1 (second series), active compounds read low",0.974
same,normalized growth,"locus YHR079C, strain IRE1, active compounds read low",0.945
same,normalized growth,"locus YHR094C, strain hxt1, active compounds read low",0.982
same,normalized growth,"locus YHR129C, strain ARP1, active compounds read low",1
same,normalized growth,"locus YHR142W, strain chs7, active compounds read low",0.999
same,normalized growth,"locus YHR200W, strain rpn10, active compounds read low",1
same,normalized growth,"locus YIL066C, strain RNR3, active compounds read low",0.98
same,normalized growth,"locus YIL073C, strain SPO22, active compounds read low",1.01
same,normalized growth,"locus YIL125W, strain kgd1, active compounds read low",0.992
same,normalized growth,"locus YIR030C, strain dcg1, active compounds read low",0.982
same,normalized growth,"locus YJL092W, strain hpr5, active compounds read low",0.985
same,normalized growth,"locus YJL095W, strain BCK1 (second series), active compounds read low",0.988
same,normalized growth,"locus YJL095W, strain BCK1, active compounds read low",0.95 and 0.958
same,normalized growth,"locus YJL115W, strain asf1, active compounds read low",0.984
same,normalized growth,"locus YJL129C, strain trk1, active compounds read low",0.99
same,normalized growth,"locus YJL134W, strain LCB3, active compounds read low",0.994
same,normalized growth,"locus YJL154C, strain vps35, active compounds read low",0.983
same,normalized growth,"locus YJL164C, strain tpk1, active compounds read low",1.04
same,normalized growth,"locus YJL166W, strain qcr8, active compounds read low",0.933
same,normalized growth,"locus YJL168C, strain set2, active compounds read low",0.982
same,normalized growth,"locus YJL187C, strain SWE1 (second series), active compounds read low",0.975
same,normalized growth,"locus YJR043C, strain POL32, active compounds read low",0.985
same,normalized growth,"locus YJR066W, strain TOR1, active compounds read low",0.937
same,normalized growth,"locus YJR075W, strain HOC1, active compounds read low",0.991

# From PubChem BioAssay AID1159580 (chemical genetic matrix, 2015)
